Experimental data taken from PubChem BioAssay (Tox21).
Records with an inconclusive call do not appear. The source made the active and inactive calls. The call rests on the fitted dose curve; in most records, active means well fitted curve in the direction sought with a large enough effect in the repeat runs; inconclusive means weak or mixed curves; inactive means no such curve, though single readings can be large; an effect the other way counts as inactive or inconclusive.

How the values were obtained:
[1] = qHTS RealTime-Glo MT Cell Viability Assay in HepG2 cells - 40 hour (AID 1224870); further: nearly all actives have a fitted effect of over 50% in size
How it was run: (§1)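 Real-time viability: cells seeded at 600 per well together with NanoLuc and cell-permeant prosubstrate, compounds added after 5 h incubation. Luminescence tracked at 0, 8, 16, 24, 32 and 40 h of exposure.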

[2] = A CellTox Green Cytotoxicity Assay to monitor cytotoxicity in HEK293 cells - 40 hour (AID 1224871); further: nearly all actives have a fitted effect of over 45% in size; further: potency means the concentration at half of the fitted maximal effect
How it was run: (§2)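 Fluorescence intensity, read at 0, 8, 16, 24, 32 and 40 h of compound treatment, reflected dye binding to DNA of dead HEK293 cells; compounds (23 nL, DMSO) were added 5 h after plating cells with reagent.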

[3] = qHTS RealTime-Glo MT Cell Viability Assay in HEK293 cells - 16 hour (AID 1224872); further: top concentration of the series differs between compounds; nearly all actives have a fitted effect of over 50% in size
How it was run: (§3)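 Assay medium contained NanoLuc luciferase plus cell-permeant prosubstrate, added with HEK293 cells at 600 cells/well. After 5 h at 37 C/5% CO2 compounds were added; plates stayed at 37 C for 40 h with serial luminescence reads.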

[4] = qHTS RealTime-Glo MT Cell Viability Assay in HEK293 cells - 40 hour (AID 1224874); details: RealTime-Glo luminescence; max response: hits give low values; further: nearly all actives have a fitted effect of over 50% in size
How it was run: (§4)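 Viable HEK293 cells reduce a cell-permeant prosubstrate; the product diffuses out and is consumed by NanoLuc in the medium to give light. Compounds went in after a 5 h incubation and plates were read over the treatment course.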

[5] = A CellTox Green Cytotoxicity Assay to monitor cytotoxicity in HEK293 cells - 24 hour (AID 1224875); further: series mostly up to about 77 µM; nearly all actives have a fitted effect of over 45% in size
How it was run: as §2

[6] = A CellTox Green Cytotoxicity Assay to monitor cytotoxicity in HepG2 cells - 16 hour (AID 1224876); further: nearly all actives have a fitted effect of over 45% in size
How it was run: (§5)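 Using 1536-well format, dye-containing HepG2 suspension was seeded, allowed 5 h at 37 C/5% CO2, dosed by pintool with compounds, positive and negative controls, and imaged for fluorescence across 40 h.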

[7] = qHTS RealTime-Glo MT Cell Viability Assay in HepG2 cells - 32 hour (AID 1224877); further: nearly all actives have a fitted effect of over 55% in size
How it was run: (§6)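 qHTS, HepG2, 600 cells/well, RealTime-Glo (NanoLuc + prosubstrate) added with cells; 5 h preincubation; DMSO compound addition; 37 C; luminescence at 0/8/16/24/32/40 h.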

[8] = A CellTox Green Cytotoxicity Assay to monitor cytotoxicity in HepG2 cells - 24 hour (AID 1224878); further: nearly all actives have a fitted effect of over 45% in size
How it was run: as §5

[9] = A CellTox Green Cytotoxicity Assay to monitor cytotoxicity in HepG2 cells - 40 hour (AID 1224879); further: nearly all actives have a fitted effect of over 40% in size
How it was run: as §5

[10] = A CellTox Green Cytotoxicity Assay to monitor cytotoxicity in HEK293 cells - 32 hour (AID 1224881); further: nearly all actives have a fitted effect of over 40% in size; further: potency means the concentration at half of the fitted maximal effect
How it was run: as §2

[11] = A CellTox Green Cytotoxicity Assay to monitor cytotoxicity in HepG2 cells - 0 hour (AID 1224882); further: nearly all actives have a fitted effect of over 35% in size
How it was run: as §5

[12] = A CellTox Green Cytotoxicity Assay to monitor cytotoxicity in HepG2 cells - 32 hour (AID 1224883); further: nearly all actives have a fitted effect of over 50% in size
How it was run: as §5

[13] = A CellTox Green Cytotoxicity Assay to monitor cytotoxicity in HEK293 cells - 8 hour (AID 1224884); further: nearly all actives have a fitted effect of over 35% in size
How it was run: as §2

[14] = qHTS RealTime-Glo MT Cell Viability Assay in HepG2 cells - 16 hour (AID 1224885); further: nearly all actives have a fitted effect of over 50% in size
How it was run: as §6

[15] = qHTS RealTime-Glo MT Cell Viability Assay in HEK293 cells - 24 hour (AID 1224886)
How it was run: as §3

[16] = qHTS RealTime-Glo MT Cell Viability Assay in HEK293 cells - 8 hour (AID 1224887); further: nearly all actives have a fitted effect of over 50% in size; further: potency means the concentration at half of the fitted maximal effect; on activity change, negative = cytotoxicity: top concentration of the series differs between compounds
How it was run: as §4

[17] = A CellTox Green Cytotoxicity Assay to monitor cytotoxicity in HEK293 cells - 16 hour (AID 1224888); further: nearly all actives have a fitted effect of over 35% in size
How it was run: as §2

[18] = qHTS RealTime-Glo MT Cell Viability Assay in HepG2 cells - 0 hour (AID 1224889); further: nearly all actives have a fitted effect of over 50% in size
How it was run: as §6

[19] = qHTS RealTime-Glo MT Cell Viability Assay in HEK293 cells - 0 hour (AID 1224880)
How it was run: as §4

[20] = qHTS RealTime-Glo MT Cell Viability Assay in HepG2 cells - 8 hour (AID 1224873); further: nearly all actives have a fitted effect of over 55% in size
How it was run: as §1
On the % scale 0 is the no-effect control and ±100 the full control effect.

C=C(C)C(=O)OCCOP(=O)(O)OCCOC(=O)C(=C)C
inactive: outcome [1] | Potency [2] | Potency [3] | max response [4] -2.48% | outcome [5] | outcome [6] | outcome [7] | outcome [8] | Potency [9] | Potency [10] | outcome [11] | Potency [12] | Potency [13] | outcome [14] | Potency [15] | Potency [16] | outcome [17] | Potency [18]

O=C(/N=N/C(=O)OCc1ccccc1)OCc1ccccc1
inactive: outcome [1] | Potency [2] | Potency [3] | max response [4] -13.7% | outcome [5] | outcome [6] | outcome [8] | Potency [9] | Potency [19] | Potency [10] | outcome [11] | Potency [12] | Potency [13] | outcome [14] | Potency [15] | Potency [16] | outcome [17] | Potency [18]

CC(CO)c1ccccc1 (stereo not given)
inactive: outcome [1] | Potency [2] | outcome [20] | max response [4] -0.132% | outcome [5] | outcome [6] | outcome [7] | outcome [8] | Potency [9] | Potency [10] | outcome [11] | Potency [12] | Potency [13] | outcome [14] | Potency [15] | Potency [16] | outcome [17] | Potency [18]

CC(C)=CCOC(=O)c1ccccc1
inactive: outcome [1] | Potency [3] | outcome [20] | max response [4] -0.369% | outcome [5] | outcome [7] | Potency [19] | Potency [10] | outcome [11] | Potency [13] | outcome [14] | Potency [15] | Potency [16] | outcome [17] | Potency [18]

COC(=O)[C@@H]1[C@H]2C[C@H]3c4[nH]c5ccccc5c4CCN3C[C@@H]2CC[C@@H]1O
inactive: outcome [1] | Potency [2] | outcome [5] | outcome [6] | outcome [7] | outcome [8] | Potency [9] | Potency [19] | Potency [10] | outcome [11] | Potency [12] | Potency [13] | outcome [14] | Potency [15] | outcome [17] | Potency [18]

Cc1nc2n(c(=O)c1CCN1CCC(c3noc4cc(F)ccc34)CC1)CCC[C@H]2O
active: Potency [16] 3.69 µM
inactive: activity change, negative = cytotoxic [1] 0.984% [at 15.8 µM] | cytotoxicity increase [2] 6.76% [at 15.8 µM] | viability change, negative = cytotoxic [20] -0.0945% [at 15.8 µM] | activity change [5] -3.48% [at 15.8 µM] | cytotoxicity increase [6] -0.968% [at 15.8 µM] | cytotoxicity [8] 0.861% [at 15.8 µM] | cytotoxicity increase [9] 0.318% [at 15.8 µM] | cytotoxicity increase [10] 6.5% [at 15.8 µM] | cytotoxicity [11] -4% [at 15.8 µM] | cytotoxicity increase [12] 2.66% [at 15.8 µM] | cytotoxicity increase [13] 2.15% [at 15.8 µM] | activity change, negative = cytotoxic [14] -0.162% [at 15.8 µM] | activity change [17] 1.32% [at 15.8 µM] | activity change, negative = cytotoxicity [18] 2.14% [at 15.8 µM]

Nc1nnc(-c2cccc(Cl)c2Cl)c(N)n1
inactive: Potency [2] | outcome [5] | outcome [6] | outcome [8] | Potency [9] | Potency [10] | outcome [11] | Potency [12] | Potency [13] | outcome [17]

CNS(=O)(=O)CCc1ccc2[nH]cc(C3CCN(C)CC3)c2c1
inactive: outcome [1] | Potency [2] | max response [4] -4.37% | outcome [5] | outcome [6] | outcome [7] | outcome [8] | Potency [9] | Potency [19] | Potency [10] | outcome [11] | Potency [12] | Potency [13] | outcome [14] | Potency [15] | Potency [16] | outcome [17] | Potency [18]

Cc1cccc2nccnc12
active: Potency [2] 24.5 µM | Potency [10] 24.5 µM
inactive: outcome [1] | max response [4] 6.74% | outcome [8] | Potency [9] | Potency [19] | outcome [11] | Potency [12] | Potency [13] | outcome [14] | Potency [15] | Potency [16] | Potency [18]

COc1ccc2nc(SCc3ncc(C)c(OC)c3C)[nH]c2c1
inactive: outcome [1] | Potency [2] | outcome [20] | outcome [8] | Potency [9] | Potency [10] | outcome [11] | Potency [12] | Potency [13] | outcome [14] | outcome [17] | Potency [18]

O=C(O)Cc1ccc(Cl)cc1Cl
inactive: Potency [2] | Potency [3] | max response [4] -0.186% | outcome [5] | outcome [7] | Potency [10] | Potency [13] | outcome [14] | Potency [15] | Potency [16] | outcome [17]
